Experimental data reported in PubChem BioAssay (Tox21).
Results filed as inconclusive are left out. The source made the active and inactive calls. Unless noted, calls follow the shape of the dose curve; as a rule, active = well fitted curve in the direction sought with a large enough effect in the repeat runs; inconclusive = weak or mixed curves; inactive = no such curve, though single readings can be large; an effect the other way counts as inactive or inconclusive.

Key:
[1] = qHTS assay to identify small molecule agonists of the estrogen receptor alpha (ER-alpha) signaling pathway in the presence of an antagonist - cell viability counter screen (AID 1259386);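 also: series mostly up to about 92 µM; cells exposed to compounds for 22 h at 37 °C before the viability read; nearly all actives have a fitted effect of over 30% in size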
Summary of the method: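 Viability counter screen using VM7Luc4E2 (full-length ER-alpha, four ERE-luciferase). The cells were treated with compounds alongside ICI-182,780 10.0nM for 22hr, and live-cell protease fluorescence was quantified with CellTiter-Fluor.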

[2] = molecular target: Progesterone receptor (Homo sapiens) (UniProt P06401); assay: qHTS assay to identify small molecule agonists of the progesterone receptor (PR) signaling pathway (AID 1346784; calls by dose curve; also: nearly all actives have a fitted effect of over 30% in size)
Summary of the method: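 Using charcoal-stripped serum (2%) to limit endogenous steroids, PR-UAS-bla HEK 293T cells received compounds for 16 hr at 37C after 6 hr plating; beta-lactamase FRET fluorescence was recorded following 2 hr substrate loading at room temperature.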

[3] = molecular target: Progesterone receptor (Homo sapiens) (UniProt P06401); assay: qHTS assay to identify small molecule antagonists of the progesterone receptor (PR) signaling pathway (AID 1346795; active = well fitted inhibition curve with a large enough effect in the signal ratio in the repeat runs, not every such curve was filed as active; the % refers to the signal ratio)
Summary of the method: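 Inhibition of R5020-induced (1 nM final) beta-lactamase reporter signal in PR-UAS-bla HEK293T cells was scored by FRET fluorescence after overnight (16 hr) compound treatment.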

[4] = qHTS assay to identify small molecule antagonists of the progesterone receptor (PR) signaling pathway - cell viability counter screen (AID 1346798); also: series mostly up to about 92 µM; nearly all actives have a fitted effect of over 50% in size
Summary of the method: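 ATP content as viability readout: CellTiter-Glo luminescence, 30 min room temperature, in PR-UAS-bla HEK293T cells after 16 hr compound/R5020 treatment at 37C and 5% CO2.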

[5] = qHTS assay to identify small molecule agonists of the progesterone receptor (PR) signaling pathway - cell viability counter screen (AID 1346799; calls by dose curve; also: nearly all actives have a fitted effect of over 45% in size)
Summary of the method: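 Cytotoxicity in PR-bla HEK293T cells: 16 h compound, 37C; CellTiter-Glo added post-FRET read; luminescence after 30 min RT.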

[6] = qHTS assay to identify small molecule antagonists of the TGF-beta/Smad signaling pathway - cell viability counter screen (AID 1346824); also: nearly all actives have a fitted effect of over 50% in size
Summary of the method: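 Cytotoxicity counter-screen run in the same wells as the beta-lactamase Smad reporter read: CellTiter-Glo luminescence after 30 min at room temperature. HEK 293T SBE-bla cells had 5 hr compound exposure at 37 C with TGF-beta1 (0.25 ng/mL stock).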

[7] = qHTS assay to identify small molecule agonists of the TGF-beta/Smad signaling pathway - cell viability counter screen (AID 1346829); also: top concentration of the series differs between compounds; nearly all actives have a fitted effect of over 45% in size
Summary of the method: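 Tox21 qHTS format: SBE-bla HEK 293T cells treated with DMSO-dissolved compounds for 5 hr; CellTiter-Glo luminescence after 30 min at room temperature.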

[8] = qHTS assay to identify small molecule agonists of the TGF-beta/Smad signaling pathway (AID 1346859; active = well fitted activation curve with a large enough effect in the signal ratio in the repeat runs, not every such curve was filed as active; the % refers to the signal ratio; also: series mostly up to about 77 µM)
Summary of the method: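 Stable Smad binding element-beta-lactamase HEK 293T cells; 5 hr compound exposure at 37 C under 5% CO2; 2 hr room-temperature substrate step; fluorescence excited at 405 nm, collected at 460 nm and 530 nm.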

[9] = Human pregnane X receptor (PXR) small molecule agonists, qHTS cell viability counter screen (AID 1346977); also: nearly all actives have a fitted effect of over 50% in size
Summary of the method: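 Readout is CellTiter-Fluor fluorescence from PXR-Luc HepG2 cells. Plated cells rested 5hr, then were treated with compounds for 24hr at 37C and 5% CO2, with reagent present during the last hour.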

[10] = Caspase-3/7 induction in HepG2 cells by small molecules, qHTS assay (AID 1346978); also: nearly all actives have a fitted effect of over 15% in size
Summary of the method: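 Caspase-3/7 induction was measured by Caspase-Glo 3/7 luminescence (30 min, room temperature) after a 17 hr compound exposure of wild-type HepG2 cells seeded at 2,000 per well and pre-incubated 5 hr.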

[11] = Caspase-3/7 induction in CHO-K1 cells by small molecules, qHTS cell viability counter screen (AID 1346979); also: nearly all actives have a fitted effect of over 35% in size
Summary of the method: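 To flag cytotoxic compounds, treated CHO-K1 wild-type cells were given CellTiter-Fluor at 16hr and read fluorescently after 1hr at 37C; the caspase-3/7 luminescence was measured in these same wells.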

[12] = Caspase-3/7 induction in CHO-K1 cells by small molecules, qHTS assay (AID 1346980); also: nearly all actives have a fitted effect of over 15% in size
Summary of the method: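 Luminescent Caspase-Glo 3/7 read (30min, room temperature) quantified apoptosis induction. Cells were wild-type CHO-K1, treated with compound for 17hr at 37 C and 5% CO2.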

[13] = Caspase-3/7 induction in HepG2 cells by small molecules, qHTS cell viability counter screen (AID 1346981); also: series mostly up to about 92 µM; nearly all actives have a fitted effect of over 30% in size
Summary of the method: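 Viability determined by CellTiter-Fluor fluorescence in HepG2 wells also used for the luminescent Caspase-Glo 3/7 read. Compounds were present for 16 hr at 37 C, 5% CO2 before reagent addition.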

[14] = molecular target: Nuclear receptor subfamily 1 group I member 2 (Rattus norvegicus) (UniProt Q9R1A7); assay: Rat pregnane X receptor (rPXR) activation by small molecules, qHTS assay (AID 1346983); conditions: rPXR luciferase reporter cells, One-Glo luminescence, 24 h; max activation: hits give high values; also: nearly all actives have a fitted effect of over 20% in size
Summary of the method: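 Luminescent readout (One-Glo luciferase, 30 min room temperature) followed 24 hr compound treatment at 37 C of rPXR cells plated 2,000 per well and preincubated 5hr; qHTS format with compounds delivered in DMSO.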

[15] = molecular target: Nuclear receptor subfamily 1 group I member 2 (Homo sapiens) (UniProt O75469); assay: CYP3A4 induction through human pregnane X receptor (PXR) by small molecules, qHTS assay (AID 1346984); also: nearly all actives have a fitted effect of over 40% in size
Summary of the method: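 Readings come from a luciferase reporter: DPX-2 cells, which are HepG2 cotransfected with PXR and a CYP3A4-promoter construct, were exposed to test compounds for 24 h at 37C before One-Glo detection.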

[16] = molecular target: Nuclear receptor subfamily 1 group I member 2 (Homo sapiens) (UniProt O75469); assay: Human pregnane X receptor (PXR) activation by small molecules, qHTS assay (AID 1346985); also: nearly all actives have a fitted effect of over 40% in size
Summary of the method: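 DPX-2 cells (HepG2 co-transfected with a PXR response element and a CYP3A4-promoter luciferase construct) were seeded at 2,000 per well, rested 5 hr at 37C, then exposed to DMSO-dissolved compounds for 24 hr. Activation was read as luciferase luminescence.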

[17] = molecular target: Thyrotropin receptor (Homo sapiens) (UniProt P16473); assay: qHTS assay to identify small molecule antagonists of the thyroid stimulating hormone receptor (TSHR) signaling pathway (AID 1259385; calls by dose curve; also: nearly all actives have a fitted effect of over 20% in size)
Summary of the method: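 Antagonist mode: compound-treated TSHR-expressing HEK293 cells were stimulated with 1.5 ng/mL TSH (final) in presence of Ro20-1724 for 30 min at RT. HTRF cAMP detection after 1 h; each compound tested at 15 concentrations, triplicate.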

[18] = molecular target: Thyrotropin-releasing hormone receptor (Homo sapiens) (UniProt P34981); assay: qHTS assay to identify small molecule antagonists of the thyrotropin-releasing hormone receptor (TRHR) signaling pathway (AID 1346877; active = well fitted inhibition curve with a large enough effect in the repeat runs, not every such curve was filed as active; also: series mostly up to about 51 µM)
Summary of the method: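 Following an 18 h incubation at 37 °C and a 2 h calcium dye load, TRHR-HEK293 cells were exposed to compound (5 min, room temperature) and challenged with TRH, 1 nM final.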

[19] = molecular target: Thyrotropin-releasing hormone receptor (Homo sapiens) (UniProt P34981); assay: qHTS assay to identify small molecule agonists of the thyrotropin-releasing hormone receptor (TRHR) signaling pathway (AID 1346891; calls by dose curve;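 also: HEK293 cells expressing TRHR with calcium dye readout; series mostly up to about 58 µM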)
Summary of the method: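 In 1536-format, 1500 TRHR-Hek293 cells per well grew 18 h, took up calcium dye for 2 h at 37 °C, received compound, and were read kinetically; 15-point titrations, triplicates.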

[20] = molecular target: Nuclear receptor subfamily 1 group I member 2 (Homo sapiens) (UniProt O75469); assay: Human pregnane X receptor (PXR) small molecule agonists, qHTS assay (AID 1346982); also: nearly all actives have a fitted effect of over 35% in size
Summary of the method: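 Compound-induced hPXR transactivation of a CYP3A4 luciferase reporter was scored in HepG2 PXR-Luc cells over 24 hr at 37 C, 5% CO2, by luminescence.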
% is scaled to controls: 0 for no effect and ±100 for the full control effect.

Thyrotropin receptor (Homo sapiens), sequence (P16473 whole entry, looked up): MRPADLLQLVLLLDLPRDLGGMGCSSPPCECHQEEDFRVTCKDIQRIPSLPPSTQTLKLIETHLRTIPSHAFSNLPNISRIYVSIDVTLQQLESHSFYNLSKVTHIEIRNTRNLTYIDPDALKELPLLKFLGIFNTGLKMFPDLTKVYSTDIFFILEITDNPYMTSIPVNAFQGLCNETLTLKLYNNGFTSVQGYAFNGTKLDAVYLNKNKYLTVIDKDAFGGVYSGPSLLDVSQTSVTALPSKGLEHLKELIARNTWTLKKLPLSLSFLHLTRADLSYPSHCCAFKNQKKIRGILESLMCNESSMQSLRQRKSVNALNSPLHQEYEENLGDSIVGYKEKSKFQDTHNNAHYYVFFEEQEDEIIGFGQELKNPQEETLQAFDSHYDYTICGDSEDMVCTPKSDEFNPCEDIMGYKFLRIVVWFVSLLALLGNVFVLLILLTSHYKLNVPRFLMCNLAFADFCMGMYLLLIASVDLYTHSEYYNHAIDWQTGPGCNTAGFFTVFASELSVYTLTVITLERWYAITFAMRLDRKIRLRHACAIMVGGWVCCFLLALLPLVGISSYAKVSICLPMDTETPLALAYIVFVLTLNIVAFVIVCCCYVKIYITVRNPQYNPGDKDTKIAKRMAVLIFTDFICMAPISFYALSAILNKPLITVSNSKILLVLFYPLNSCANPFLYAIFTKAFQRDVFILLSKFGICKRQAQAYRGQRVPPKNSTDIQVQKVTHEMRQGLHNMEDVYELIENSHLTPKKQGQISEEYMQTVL
Thyrotropin-releasing hormone receptor (Homo sapiens), sequence (P34981 whole entry, looked up): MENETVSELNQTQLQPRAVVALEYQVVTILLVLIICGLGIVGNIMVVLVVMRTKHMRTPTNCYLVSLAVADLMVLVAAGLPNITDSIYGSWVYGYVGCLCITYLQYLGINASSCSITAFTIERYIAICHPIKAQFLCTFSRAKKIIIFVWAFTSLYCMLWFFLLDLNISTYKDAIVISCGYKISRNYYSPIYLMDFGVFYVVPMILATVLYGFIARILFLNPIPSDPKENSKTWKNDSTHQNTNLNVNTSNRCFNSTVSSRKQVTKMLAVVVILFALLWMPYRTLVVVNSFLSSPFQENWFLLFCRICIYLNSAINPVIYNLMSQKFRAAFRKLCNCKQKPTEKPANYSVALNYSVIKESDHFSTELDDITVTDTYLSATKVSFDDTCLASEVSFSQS
Nuclear receptor subfamily 1 group I member 2 (Homo sapiens), sequence (O75469 whole entry, looked up): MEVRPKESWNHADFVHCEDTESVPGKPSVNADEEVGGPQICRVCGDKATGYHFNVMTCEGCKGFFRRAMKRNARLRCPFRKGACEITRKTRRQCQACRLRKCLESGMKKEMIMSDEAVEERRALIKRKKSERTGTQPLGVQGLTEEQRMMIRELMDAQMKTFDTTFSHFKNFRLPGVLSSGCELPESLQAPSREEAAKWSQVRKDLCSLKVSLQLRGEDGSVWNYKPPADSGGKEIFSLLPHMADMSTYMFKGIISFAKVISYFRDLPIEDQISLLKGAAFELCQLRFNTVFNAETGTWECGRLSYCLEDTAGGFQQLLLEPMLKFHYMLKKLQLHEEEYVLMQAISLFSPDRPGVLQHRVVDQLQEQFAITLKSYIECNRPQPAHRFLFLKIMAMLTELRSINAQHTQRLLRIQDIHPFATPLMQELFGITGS
Progesterone receptor (Homo sapiens), sequence (P06401 whole entry, looked up): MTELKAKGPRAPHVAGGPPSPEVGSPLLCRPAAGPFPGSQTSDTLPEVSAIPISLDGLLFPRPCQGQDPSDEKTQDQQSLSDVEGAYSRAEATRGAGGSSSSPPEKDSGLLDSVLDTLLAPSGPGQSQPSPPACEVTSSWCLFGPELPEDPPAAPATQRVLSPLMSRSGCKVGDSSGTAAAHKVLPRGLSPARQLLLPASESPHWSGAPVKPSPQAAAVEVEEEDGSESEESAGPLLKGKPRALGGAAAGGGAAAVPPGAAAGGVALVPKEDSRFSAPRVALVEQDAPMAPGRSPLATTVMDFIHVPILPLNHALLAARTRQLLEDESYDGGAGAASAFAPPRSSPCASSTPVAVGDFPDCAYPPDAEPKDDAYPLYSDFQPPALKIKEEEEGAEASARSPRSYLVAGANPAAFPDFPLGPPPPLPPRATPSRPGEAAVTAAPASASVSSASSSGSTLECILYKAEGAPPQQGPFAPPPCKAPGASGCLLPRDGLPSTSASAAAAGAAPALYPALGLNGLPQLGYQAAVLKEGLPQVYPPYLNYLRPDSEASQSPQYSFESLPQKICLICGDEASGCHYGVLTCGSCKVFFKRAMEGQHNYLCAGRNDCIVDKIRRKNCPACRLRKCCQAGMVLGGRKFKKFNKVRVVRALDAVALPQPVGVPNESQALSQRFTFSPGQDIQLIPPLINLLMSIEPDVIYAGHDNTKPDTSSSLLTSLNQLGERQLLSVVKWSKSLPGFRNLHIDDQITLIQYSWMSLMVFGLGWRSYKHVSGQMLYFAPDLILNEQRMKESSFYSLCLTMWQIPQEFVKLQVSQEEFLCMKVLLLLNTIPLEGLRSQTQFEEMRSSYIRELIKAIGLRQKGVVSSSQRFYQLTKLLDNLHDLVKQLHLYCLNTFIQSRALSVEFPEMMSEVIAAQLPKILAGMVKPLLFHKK
Nuclear receptor subfamily 1 group I member 2 (Rattus norvegicus), sequence (Q9R1A7 whole entry, looked up): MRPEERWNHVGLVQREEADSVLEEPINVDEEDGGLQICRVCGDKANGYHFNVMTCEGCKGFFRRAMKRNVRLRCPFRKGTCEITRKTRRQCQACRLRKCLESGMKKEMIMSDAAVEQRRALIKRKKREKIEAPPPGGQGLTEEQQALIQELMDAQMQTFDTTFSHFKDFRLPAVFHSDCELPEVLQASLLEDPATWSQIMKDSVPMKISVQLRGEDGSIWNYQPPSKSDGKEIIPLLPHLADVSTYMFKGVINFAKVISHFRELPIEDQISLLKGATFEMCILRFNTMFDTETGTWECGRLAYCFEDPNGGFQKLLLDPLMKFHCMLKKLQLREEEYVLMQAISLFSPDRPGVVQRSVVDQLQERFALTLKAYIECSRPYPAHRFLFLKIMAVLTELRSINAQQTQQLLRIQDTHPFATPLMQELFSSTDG

Cc1cc(C)c(NC(=O)CN(CC(=O)O)CC(=O)O)c(C)c1Br
inactive: outcome [1] | Potency [2] | Potency [3] | Potency [4] | Potency [5] | outcome [6] | outcome [7] | outcome [8] | Potency [9] | outcome [10] | Potency [11] | outcome [12] | outcome [13] | max activation [14] -1.5% | Potency [15] | Potency [16]

CC12CCC(CC1=O)C2(C)C (stereo unspecified)
inactive: Potency [17] | Potency [2] | Potency [4] | Potency [5] | outcome [6] | outcome [8] | outcome [18] | outcome [19] | Potency [9] | outcome [10] | Potency [11] | outcome [12] | outcome [13] | Potency [20]

NC1CCN(c2cccc(Cl)n2)CC1
inactive: outcome [1] | Potency [2] | Potency [3] | Potency [4] | Potency [5] | outcome [6] | outcome [7] | outcome [8] | outcome [18] | outcome [19] | Potency [9] | outcome [10] | Potency [11] | outcome [12] | outcome [13]

OC[C@H]1O[C@@H]2O[C@H]3[C@H](O)[C@@H](O)[C@@H](O[C@H]4[C@H](O)[C@@H](O)[C@@H](O[C@H]5[C@H](O)[C@@H](O)[C@@H](O[C@H]6[C@H](O)[C@@H](O)[C@@H](O[C@H]7[C@H](O)[C@@H](O)[C@@H](O[C@H]8[C@H](O)[C@@H](O)[C@@H](O[C@H]9[C@H](O)[C@@H](O)[C@@H](O[C@H]1[C@H](O)[C@H]2O)O[C@@H]9CO)O[C@@H]8CO)O[C@@H]7CO)O[C@@H]6CO)O[C@@H]5CO)O[C@@H]4CO)O[C@@H]3CO
inactive: Potency [17] | outcome [1] | Potency [4] | Potency [5] | outcome [6] | outcome [7] | outcome [8] | outcome [18] | outcome [19] | Potency [9] | outcome [10] | Potency [11] | outcome [12] | outcome [13] | Potency [20]

Cc1ccc(Nc2ccc(O)c3c2C(=O)c2ccccc2C3=O)cc1
inactive: outcome [1] | Potency [2] | Potency [3] | Potency [4] | outcome [6] | outcome [8] | outcome [18] | outcome [19] | Potency [9] | outcome [10] | Potency [11] | outcome [12] | Potency [20]

CCOC(=O)[C@H](CCc1ccccc1)N[C@@H](C)C(=O)N1CCC[C@H]1C(=O)O
inactive: Potency [17] | outcome [1] | Potency [4] | Potency [5] | outcome [6] | outcome [7] | outcome [8] | outcome [18] | outcome [19] | Potency [9] | outcome [10] | Potency [11] | outcome [12] | max activation [14] -3.1%

CC(=O)OC(C)(C)C
inactive: outcome [1] | Potency [2] | Potency [3] | Potency [4] | Potency [5] | outcome [6] | outcome [7] | outcome [18] | outcome [19] | Potency [9] | outcome [10] | Potency [11] | outcome [12] | outcome [13]

CC(C)(C)CC(C)(C)N
inactive: Potency [17] | outcome [1] | Potency [4] | Potency [5] | outcome [6] | outcome [7] | outcome [8] | Potency [9] | outcome [10] | Potency [11] | outcome [12] | Potency [20]

C=CCOc1nc(OCC=C)nc(OCC=C)n1
inactive: Potency [17] | outcome [1] | Potency [4] | Potency [5] | outcome [6] | outcome [8] | outcome [18] | outcome [19] | Potency [9] | outcome [10] | Potency [11] | outcome [12] | outcome [13]
